# Experimental data as given in ChEMBL document CHEMBL3988442, “University of Dundee, Small-Polar-MMV Screening Library” (2021).
# The campaign covered roughly 48,000 compounds. About 13,000 (27%) showed an effect of 50% or more. Some of the results follow.
# System: Wolbachia pipientis
# Assay: Anti-Wolbachia Cell-Based Screen
# Type: functional
# Design: scale not given: in the data most compounds retested in dose-response had high values
# Details: 5 µM
row,Structure (SMILES),Percent Effect
1,CCC(CC)NC(=O)Cn1cc(C(N)=O)c(-c2ccccc2)n1,-10.51%
2,Cn1cc(CN2CC[C@H]3O[C@H](C(=O)NC4CC4)CC[C@H]32)c2ccccc21.O=C(O)C(F)(F)F,-3.833%
3,CC(c1cccc(-c2ncccc2F)c1)N(C)C (stereo unspecified),118.4%
4,COCC(=O)NCc1cccc(OCCN(C)C2CCOCC2)c1,-0.3867%
5,CCNC(=O)N1CCC2(C1)c1ccccc1S(=O)(=O)N2CCC(C)C (stereo unspecified),-10.03%
6,CC(C)NC(=O)N1CCC2(C1)CN(c1ccsc1)C(=O)CN2C.O=C(O)C(F)(F)F (stereo unspecified),-13.82%
7,COC(=O)C(NC(=O)C1CCC1)c1cc(F)ccc1F (stereo unspecified),101.8%
8,CN(C)C[C@H]1OC[C@@H]2CCN(S(=O)(=O)c3cccs3)C[C@@H]21.O=C(O)C(F)(F)F,-5.421%
9,O=C(NCC1CC1)[C@H]1CN(Cc2nccs2)C[C@H]2OCC[C@@H]12.O=C(O)C(F)(F)F,-15.61%
10,Cc1cc(NCCc2nnc(N)s2)nc(-c2ccccc2)n1,97.75%
11,CCOCc1nc2c(c(N(C)Cc3snnc3C)n1)CCNCC2,2.794%
12,CN(C)S(=O)(=O)N1C[C@@H]2CC[C@H](C1)N(Cc1cccc(C#N)c1)C2,-14.1%
13,COc1c(C)cnc(CNC(=O)c2cc(C)nc3c2c(C)nn3C)c1C,-8.384%
14,Cc1cnc(C2CCCN(C(=O)c3c[nH]c(=O)[nH]c3=O)C2)s1 (stereo unspecified),107.7%
15,COc1cc(C2(C(=O)N3CCN(CC(C)(C)O)CC3)CC2)ccc1C,-9.844%
16,O=C(O)C(F)(F)F.O=C(c1ccsc1)N1CCc2onc(COc3ccccn3)c2C1,-81.7%
17,O=C(O)C(F)(F)F.O=C(c1ccco1)N1CCc2c(COCC3CC3)cncc2C1,-15.15%
18,N#Cc1cc2c(nc1SCc1cc(O)nc(O)n1)CCCC2,96.26%
19,CSCC(C)(O)CNC(=O)c1ccc(F)cc1Br (stereo unspecified),-10.01%
20,Cc1cc(CN2CCC(c3cc(Cc4ccccc4)n[nH]3)CC2)[nH]n1,25.91%
21,Cn1nnnc1SCCNC(=O)c1c[nH]nc1C1CCCCC1,-16.51%
22,O=C1NCCCC[C@@H]1NC(=O)C1(N2CCCCC2)Cc2ccccc2C1,94.83%
23,COc1ccc(CN2C[C@@H]3CN(C(=O)c4ccsc4)C[C@@H]3C2=O)cc1,-7.26%
24,CC(C)c1ccc(/C=C/CC(=O)NC2CCS(=O)(=O)CC2)cc1,-29.94%

row,Structure (SMILES),Percent Effect
1,O=C1CCC2(CCCN(C(=O)Cc3ccccn3)C2)N1 (stereo unspecified),-49.82%
2,CN(C)C(=O)CCNC(=O)Nc1sc2ccccc2c1Cl,-12.49%
3,Cc1ccc2[nH]c(=O)c(CN(C)Cc3cc(C4CC4)[nH]n3)cc2c1,-5.439%
4,CC(O)CN1CCC(CNCc2cn(-c3ccccc3)nn2)CC1 (stereo unspecified),3.471%
5,CC(=O)NCc1ccc(S(=O)(=O)NC(=O)c2ccc3c(c2)COC3)cc1,-5.848%
6,c1ccc(C(Cn2cccn2)Nc2cnccn2)cc1 (stereo unspecified),93.79%
7,C1CN(c2nc(C3CC3)ns2)CCO1,-22.29%
8,CO[C@@H]1CC[C@@H](N(C)C(=O)COc2ccc(F)cc2)[C@H]1O,-1.969%
9,Cc1cc(S(=O)(=O)N2CCC(S(C)(=O)=O)CC2)ccc1F,-10.45%
10,CCn1nc(CC(C)C)cc1C(=O)NCC(F)(F)F,127.5%
11,Cc1c(NCc2cccnc2)cccc1C(=O)N1CCC(N(C)C)C1 (stereo unspecified),115.4%
12,Cc1ncc(C(=O)N2CC(C(=O)N3CCCCCC3)C2)c(C)n1,132.1%
13,COc1cccc(NC(=O)Cc2c(C)nc3c(c2C)c(=O)[nH]n3C)c1,0.5633%
14,CCS(=O)(=O)c1ncc(CN2CCCC2)n1CCc1ccccc1,1.853%
15,CC(C)OCCN1CCN(C(=O)c2cccc(-n3cccn3)n2)CC1,-4.895%
16,COc1ccc(F)cc1-n1cnc(CCNC(C)=O)c1,-9.257%
17,N#Cc1ccc(N2CCC3(CCCN(c4ccccn4)C3)C2)nc1.O=C(O)C(F)(F)F (stereo unspecified),-3.068%
18,COCCN(CCOC)C(=O)NC1CCCCC1,-2.793%
19,CCc1c(C)nc2cc(C3CCN(Cc4ccncc4C)C3)nn2c1O (stereo unspecified),81.51%
20,Cc1nc(N(C)Cc2cccc(O)c2)nc2cc(S(C)(=O)=O)ccc12,-16.37%
21,CC(=O)N1CC2(CCCN2Cc2ccc(Cl)cc2)Cc2ccccc21 (stereo unspecified),134.6%
22,Cn1cc(C(=O)N2CCOc3cc(F)ccc32)ccc1=O,-3.875%
23,CN1CC(=O)N(c2ccccc2)CC12CCN(S(C)(=O)=O)C2.O=C(O)C(F)(F)F (stereo unspecified),10.77%
24,O=C(O)C(F)(F)F.O=C([C@@H]1COC[C@H]2CN(CC3CC3)C[C@H]21)N1CCC(F)CC1,-0.2992%

row,Structure (SMILES),Percent Effect
1,CCc1cc(C)nc(N2CCN(C(C)c3nc(C)no3)CC2)n1 (stereo unspecified),7.355%
2,O=C1CCC2(CCCN(C(=O)c3cscn3)C2)CN1CCc1c[nH]cn1 (stereo unspecified),-10.65%
3,Cn1nnc2c1CCN(Cc1ccoc1)C2COCc1ccccc1.O=C(O)C(F)(F)F (stereo unspecified),14.93%
4,CCc1nc(CN(C)C2CCN(CC(=O)N3CCOCC3)C2)no1 (stereo unspecified),114.4%
5,COc1cccc(Oc2nc(C)c(C(=O)O)s2)c1OC,116.8%
6,CC(C)=CCCC1(C)C=Cc2c(cc(C)n(CCC(=O)O)c2=O)O1 (stereo unspecified),110.1%
7,COc1cc(C)nc(N2CCN(C(=O)CCc3ccsc3)CC2)n1,17.96%
8,CCn1nc(C)c2nc(C(C)C)nc(N3CCCCC3)c21,-10.35%
9,Cc1nc(C(C)C)sc1C(=O)N(C)CCCc1cnn(C)c1,-1.065%
10,CCOC1CCN(CC(=O)Nc2oc(C)c3c(C)n[nH]c(=O)c23)CC1,-5.173%
11,Cc1cc(C(=O)N(C)CCCn2cccn2)nc(N)n1,99.09%
12,CC(C)(O)CN1CCN(C(=O)c2cc(Cl)cc3cccnc23)CC1,-2.728%
13,COc1c(CNCc2ccc(C(=O)NC3CC3)cc2)c(C)nn1C.Cl,-2.896%
14,Cc1cnn(CC2CCCN2c2ncnc3c2CCC3)c1 (stereo unspecified),7.449%
15,CCN1Cc2c(C(=O)NC)ncn2-c2ccccc2S1(=O)=O,-8.627%
16,CC(C)n1cnnc1CNC(=O)CCCOc1ccccc1Cl,-21.75%
17,Cc1nnc2n1CCN(Cc1csc(CC(=O)N(C)C)n1)C2,-5.269%
18,CC(C)OCCS(=O)(=O)N1CCCC1c1cccc(N(C)C)c1 (stereo unspecified),4.069%
19,Cc1cccc(CN2CCn3cc(CNC(=O)CC4CC4)nc3C2)n1,3.137%
20,COC[C@H](C)Nc1cc(C)c2ccc(SC)cc2n1,11.13%
21,Cc1cccc(C2(C(=O)NCCCn3cccn3)CC2)c1,-18.04%
22,O=C(NCc1nncn1C1CC1)C1(c2ccccc2)CCOCC1,1.62%
23,O=C(C1CCOCC1)N1C[C@@H]2CN(Cc3ccsc3)CCO[C@@H]2C1.O=C(O)C(F)(F)F,4.767%
24,COc1cc(OC)cc(C2NC(=O)CN2Cc2ccc(Br)cc2)c1 (stereo unspecified),85.78%

row,Structure (SMILES),Percent Effect
1,CC(C)COC(C)C(=O)NCc1ccc(F)cc1 (stereo unspecified),52.08%
2,c1cc(CNCC2Cn3nncc3CO2)ccn1 (stereo unspecified),7.838%
3,COc1ccccc1OCCNC(=O)N1CCC(n2cncn2)CC1,92.74%
4,Cc1cc(C)n(-c2cncc(NCCNC(=O)CC3CCCC3)n2)n1,5.332%
5,CC(C)Nc1cc(-c2c[nH]nc2C2CCN(C(=O)C3CC3)C2)ccn1 (stereo unspecified),259.2%
6,NC(=O)c1csc(N2C[C@@H](CN3CCC(O)CC3)[C@@H](CO)C2)n1,99.75%
7,Cc1cccc(C)c1NC(=O)c1cccc(CN2CCCC2C)c1 (stereo unspecified),11.58%
8,Cc1nccn1C1CCCN(C(=O)c2cccc3c2OCO3)C1 (stereo unspecified),116.3%
9,Cc1noc(C(C)N2CCN(c3ncnc4sccc34)CC2)n1 (stereo unspecified),-36.26%
10,CNS(=O)(=O)c1ccc(CNC(=O)NCC2CCC2)cc1,-8.591%
11,CCN(Cc1cccc2c1OCCO2)C(=O)NC(C)(C)C,-7.864%
12,CCc1nc(-c2noc3ccc(C(=O)NCCN(C)C)cc23)co1,-6.651%
13,O=C(c1ccc(-n2cnnc2)cc1)N1CCCC(n2ccnc2)C1 (stereo unspecified),107.8%
14,COc1ccccc1CNC(=O)c1ccccc1-n1cnc(CN)c1,104.3%
15,CCOCC(=O)N1CCc2c(ncnc2N2CCOCC2)C1,-19.06%
16,O=C([C@H]1C[C@H]2OCC[C@H]2N(C(=O)C2CCOCC2)C1)N1CCCCO1,-4.541%
17,CN1N=C(C(=O)N2CCCC(CCc3c(F)cccc3F)C2)CCC1=O (stereo unspecified),7.677%
18,Cc1ccc(N2C[C@H]3CCC[C@@H](CN4CCOCC4)[C@H]3C2)nn1.O=C(O)C(F)(F)F,7.309%
19,CN(Cc1nc2ccccc2o1)CC1CCCN1c1cccnn1 (stereo unspecified),4.649%
20,CC(C)(CNC(=O)Nc1ccc(S(=O)(=O)C(F)F)cc1)N1CCOCC1,14.64%
21,O=C(Cc1ccccn1)N1CCN(C(=O)CC2CCCC2)CC1,111.6%
22,O=C(c1ccco1)N1CCC2(CC1)C(=O)Nc1ccccc12,-7.592%
23,Cc1cnc2n(c1=O)CC(C(=O)NC1CC1)CS2 (stereo unspecified),-10.47%
24,CN(C)Cc1ccc(C2CCCCN2C(=O)c2cccc(CO)n2)cc1 (stereo unspecified),7.792%
